Bioassay records from PubChem BioAssay.
Rpn11 block = Rpn11 (PSMD14) deubiquitinase inhibitors, primary screen, biochemical, fluorescence polarization, uHTS. human 26S proteasome, Ub4-pepOG fluorescence polarization; 20S core pre-blocked with epoxomicin. 0.59% of 360,000 active. AID 588493, 2011. 26S proteasome non-ATPase regulatory subunit 14 (Homo sapiens), O00487. inhibition, % at 20 µM;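 active means inhibition at 20 µM, scaled to each plate's controls, above about 33%, limit read from the data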
Target sequence (O00487 whole entry, looked up): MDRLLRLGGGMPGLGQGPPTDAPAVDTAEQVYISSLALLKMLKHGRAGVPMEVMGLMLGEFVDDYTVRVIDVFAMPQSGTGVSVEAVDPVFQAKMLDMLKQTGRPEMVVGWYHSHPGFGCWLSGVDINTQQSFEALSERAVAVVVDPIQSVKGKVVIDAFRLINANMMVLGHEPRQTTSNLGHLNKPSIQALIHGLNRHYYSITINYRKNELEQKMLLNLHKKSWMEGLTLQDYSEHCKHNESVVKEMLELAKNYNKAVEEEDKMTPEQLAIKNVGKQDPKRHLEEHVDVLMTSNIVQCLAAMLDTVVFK
ZTA DNA inh = ZTA (EBV) inhibition in EBNA-1 counter-screen | inhibition, % at 11 µM | AID 2234 | ZTA-DNA binding, fluorescence polarization | 0.15% of 320,000 active; in the data active means inhibition above about 33%
Target sequence (P03206 whole entry, looked up): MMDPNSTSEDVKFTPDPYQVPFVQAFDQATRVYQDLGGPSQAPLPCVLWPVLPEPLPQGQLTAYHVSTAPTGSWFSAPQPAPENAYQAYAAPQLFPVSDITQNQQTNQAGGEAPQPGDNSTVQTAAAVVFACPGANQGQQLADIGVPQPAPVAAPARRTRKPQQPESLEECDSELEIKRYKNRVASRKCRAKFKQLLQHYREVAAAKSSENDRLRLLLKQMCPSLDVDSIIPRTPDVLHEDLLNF
dFosB act = activators of delta FosB homodimer, primary screen, biochemical, fluorescence polarization, TAMRA-CDK5 oligo, single point | Protein FosB (Mus musculus), P13346 | purified delta FosB; percent of positive-control signal above neutral wells | activation, % at 25 µM | 0.99% of 340,000 active | AID 493131, 2011;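 active means mean activation above about 17%, with every replicate also reaching it, limit read from the data, passing the limit was not always enough; inconclusive means only one of the two conditions met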
EBNA-1 inh = EBNA-1 DNA-binding inhibitors, primary screen, biochemical, fluorescence polarization; inhibition, % at 14.8 µM; 0.34% of 300,000 active; in the data active means inhibition above about 28%
TPT1 inh = Candida albicans TPT1 enzyme inhibitors, primary screen, biochemical, fluorescence polarization; tRNA 2'-phosphotransferase TPT1 (Candida albicans SC5314); recombinant caTPT1, FP RNA substrate dephosphorylation; inhibition, % at 5 µM; 0.81% of 300,000 active;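 active means inhibition above the mean of all tested compounds plus 3 SD, set per screening campaign, cut at about 24% in these data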;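 further: plate controls were DMSO alone for no effect and ferristatin control at 100 nM for full effect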
GRIN3A LBD mod = binders of NR3A ligand-binding domain, primary screen, biophysical, differential scanning fluorimetry, uHTS; Glutamate receptor ionotropic, NMDA 3A (GRIN3A) ligand-binding domain; NR3A LBD differential scanning fluorimetry, Tm shift; 0% = protein alone, 100% = glycine-bound protein; Tm shift relative to glycine control, % at 25 µM; 2.5% of 340,000 active;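 active means melting temperature shift of at least 10% of the positive control shift, at one fixed dose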
* = called active by the depositor. Hits are enriched below; roughly 4.5% of the tested compounds scored in any of these assays.

How did CC(=O)c1ccc(NS(=O)(=O)c2ccc3ccccc3c2)cc1 do in these assays?
Rpn11 block: -7; ZTA DNA inh: -19; dFosB act: 1; EBNA-1 inh: 5; TPT1 inh: -1; GRIN3A LBD mod: -13

How did COc1cccc(/C(O)=C/c2nc3ccc(C(=O)NCCc4ccc(Cl)cc4)cc3[nH]c2=O)c1 do in these assays?
Rpn11 block: -56; dFosB act: 0; GRIN3A LBD mod: 11*

What do the screens show for `O=C(O)/C=C/C(=O)Nc1nc(-c2ccc3ccccc3c2)cs1`?
Rpn11 block: 3; ZTA DNA inh: 31; dFosB act: -4; EBNA-1 inh: 7; TPT1 inh: -2; GRIN3A LBD mod: -2

How did Cc1ccc(OCCSCc2nc3ccccc3[nH]2)cc1 do in these assays?
Rpn11 block: 0; ZTA DNA inh: 8; dFosB act: -5; EBNA-1 inh: 2; TPT1 inh: -1; GRIN3A LBD mod: 2

What do the screens show for `O=C(NNC(=O)c1cccs1)c1csc(N2CCOCC2)n1`?
Rpn11 block: -4; ZTA DNA inh: -7; dFosB act: -1; EBNA-1 inh: -14; TPT1 inh: 1; GRIN3A LBD mod: -2

Results for Cc1[nH]c2ccccc2c1N=Nc1ccc(F)cc1 ?
Rpn11 block: 4; ZTA DNA inh: -4; dFosB act: -13; EBNA-1 inh: -1; TPT1 inh: -3; GRIN3A LBD mod: 25*

What do the screens show for `CCOC(=O)c1cnc(SCc2nc(N)nc(Nc3ccc(C)cc3)n2)nc1N`?
Rpn11 block: 4; ZTA DNA inh: 9; dFosB act: 48*; EBNA-1 inh: -2; TPT1 inh: 2; GRIN3A LBD mod: -11

What do the screens show for `COc1ccc(NC(=O)c2ccc(NCCCN3CCOCC3)c([N+](=O)[O-])c2)cc1`?
Rpn11 block: -14; ZTA DNA inh: -15; dFosB act: -6; EBNA-1 inh: -9; TPT1 inh: -6; GRIN3A LBD mod: 14*

Results for O=C(NCCN1CCCC1)C1CC(=O)N(C2CCCCC2)C1 (stereo unspecified) ?
Rpn11 block: -3; ZTA DNA inh: -19; dFosB act: -2; EBNA-1 inh: -14; TPT1 inh: 2; GRIN3A LBD mod: 19*

What do the screens show for `CC(C)N1CCC(N2CCN(Cc3cc4c(cc3Cl)OCO4)CC2CCO)CC1` (stereo unspecified)?
Rpn11 block: 4; ZTA DNA inh: 2; dFosB act: -3; EBNA-1 inh: -14; TPT1 inh: -2; GRIN3A LBD mod: 0

How did Nc1cc(N)nc(SCC(=O)c2ccc3c(c2)NC(=O)CO3)n1 do in these assays?
Rpn11 block: -3; ZTA DNA inh: -7; dFosB act: 4; EBNA-1 inh: 3; TPT1 inh: 2; GRIN3A LBD mod: 153*

What do the screens show for `Cc1c([N+](=O)[O-])cc(C(=O)Nc2ccc(NC(=O)c3ccco3)cc2)cc1[N+](=O)[O-]`?
Rpn11 block: 0; ZTA DNA inh: 5; dFosB act: -9; EBNA-1 inh: 4; TPT1 inh: 1; GRIN3A LBD mod: 25*

How did CCOC(=O)c1cnc(N2CCN(C(=O)OCC)CC2)[nH]c1=O do in these assays?
Rpn11 block: 0; ZTA DNA inh: -8; dFosB act: -1; EBNA-1 inh: -24; TPT1 inh: -1; GRIN3A LBD mod: 0

Results for O=C(Nc1nc(-c2ccco2)c(-c2ccco2)s1)c1ccc(F)cc1F ?
Rpn11 block: 25; dFosB act: -11; GRIN3A LBD mod: -1

Results for Cn1c(SCC(=O)N/N=C/C=C\c2ccccc2[N+](=O)[O-])nc2ccccc21 ?
Rpn11 block: 2; ZTA DNA inh: -18; dFosB act: 20*; EBNA-1 inh: 3; TPT1 inh: 2; GRIN3A LBD mod: 0

How did COc1cc2ccccc2cc1C(=O)N(CCN(C)C)c1nc2c(OC)ccc(OC)c2s1 do in these assays?
Rpn11 block: 8; ZTA DNA inh: -12; dFosB act: inconclusive; EBNA-1 inh: -5; TPT1 inh: -3; GRIN3A LBD mod: 1

What do the screens show for `O=C1CCCC(=O)C1=C1SCCCS1`?
Rpn11 block: -2; ZTA DNA inh: -9; dFosB act: 1; EBNA-1 inh: -3; TPT1 inh: 0; GRIN3A LBD mod: 11*

How did Cn1cnc2c1c(=O)[nH]c(=O)n2Cc1ccccc1 do in these assays?
Rpn11 block: -2; ZTA DNA inh: 3; dFosB act: 1; EBNA-1 inh: -4; TPT1 inh: -1; GRIN3A LBD mod: 10*

How did FC(F)(F)c1cc(-c2ccccc2)nc(N2CCCCCC2)n1 do in these assays?
Rpn11 block: -1; ZTA DNA inh: 7; dFosB act: 2; EBNA-1 inh: 2; TPT1 inh: 0; GRIN3A LBD mod: 11*

How did COc1ccc(OC)c(C(C(=O)NC2CCCCC2)N(Cc2ccco2)C(=O)c2ccccn2)c1 (stereo unspecified) do in these assays?
Rpn11 block: 6; ZTA DNA inh: -9; dFosB act: -4; EBNA-1 inh: 0; TPT1 inh: -2; GRIN3A LBD mod: -1

How did COc1ccc(NS(=O)(=O)c2cccc(C(=O)N/N=C/c3ccccc3OC)c2)cc1 do in these assays?
Rpn11 block: 0; dFosB act: 6; GRIN3A LBD mod: 1

Results for COC(=O)C1Sc2[nH]c(=O)sc2C2c3ccccc3OC(=O)C12 (stereo unspecified) ?
Rpn11 block: 3; ZTA DNA inh: 7; dFosB act: -1; EBNA-1 inh: 14; TPT1 inh: -6; GRIN3A LBD mod: 2

Results for O=C(N/N=C/c1ccc(O)cc1O)c1ccc(NC(=O)C2CCCCC2)cc1 ?
Rpn11 block: -4; ZTA DNA inh: 1; dFosB act: inconclusive; EBNA-1 inh: 9; TPT1 inh: -4; GRIN3A LBD mod: 23*

Results for Cc1ccc(O)c(/C=N/NC(=O)c2[nH]ncc2Br)c1 ?
Rpn11 block: -6; ZTA DNA inh: 8; dFosB act: -1; EBNA-1 inh: 2; TPT1 inh: -1; GRIN3A LBD mod: -16

Results for CCCN1C(=O)/C(=C/c2ccco2)SC1=Nc1ccc(OC)cc1 ?
Rpn11 block: 2; ZTA DNA inh: 1; dFosB act: -10; EBNA-1 inh: -4; TPT1 inh: 4; GRIN3A LBD mod: 21*

What do the screens show for `c1ccc(-c2nnc(-c3ccccc3)c(-c3c[nH]c4ccccc34)n2)cc1`?
Rpn11 block: -2; ZTA DNA inh: 1; dFosB act: -4; EBNA-1 inh: -19; TPT1 inh: -4; GRIN3A LBD mod: 15*

What do the screens show for `COc1cc(-c2cc(C(=O)Nc3ccc(C)c(S(=O)(=O)N4CCOCC4)c3)c3ccccc3n2)cc(OC)c1OC`?
Rpn11 block: 10; dFosB act: 33*; GRIN3A LBD mod: -8
